Screening data deposited in PubChem by National Center for Advancing Translational Sciences (NCATS).
HCMV inh = qHTS Assay for inhibitors of the human cytomegalovirus (HCMV); activity change, negative = inhibition, % at 57.5 µM; HFF cells, HCMV-luciferase reporter, 72 h; hits give low values; AID 1259415, 2018; actives 4.5% (n = 410,000); in the data active means activity change below about -60%; inconclusive means no clear call, values can overlap the other calls; inactive means above about -39%
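Cell-based, HFFs, 1000 cells/well, 16 h 37C; cpds in DMSO + HCMV-luc, MOI 1 PFU/cell; 72 h 37C; OneGlo luminescence after 5 min RT; norm. to buffer vs Salinomycin 10uM.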
Vaccinia mCherry = qHTS for Stage-Specific Inhibitors of Vaccinia Orthopoxvirus: mCherry Reporter Primary qHTS. AID 720579, 2013. actives 0.63% (n = 310,000). Potency, µM (titrated, usually from 36.5 µM), without a hit: at the top dose activity change, negative = inhibition, actives largely listed as inhibitors. Vaccinia virus mCherry reporter infection, fluorescence; calls by dose curve; tested in A549 cells; further: potency means the concentration at half of the fitted maximal effect; nearly all actives have a fitted effect of over 35% in size
Marburg entry inh = qHTS for inhibitors of binding or entry into cells for Marburg Virus; Potency, µM (titrated, usually from 37.8 µM), without a hit: at the highest dose activity change, negative = inhibition, hits mostly inhibitors; actives 1.8% (n = 300,000); Marburg virus pseudotyped entry inhibition, cell reporter; calls by dose curve; tested in HEK293 cells; further: potency means the concentration at half of the fitted maximal effect
HCV inhibitor = qHTS Assay for Inhibitors of Hepatitis C Virus (HCV); AID 651820, 2012; Potency, µM (top dose mostly 41.8 µM), without a hit: top-dose activity change, negative = inhibition, usual class: inhibitors; actives 3.4% (n = 340,000); Huh7.5.1 HCVcc-Cre infection, luciferase reporter, 44 h; active means well fitted inhibition curve with a large enough effect; inconclusive means small, poorly fitted or top-dose-only effect, or another doubt; inactive means no such curve, though single readings can be large or run the other way; further: potency means the concentration at half of the fitted maximal effect
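A cell-based infection assay in which seeded cells (1,000 per well) receive test compound after 4 h, are inoculated with HCVcc-Cre at approximately 0.5 moi, and are incubated 44 h before luminescence detection.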
LASV entry inh = qHTS for Inhibitors of binding or entry into cells for Lassa Virus. Lassa virus pseudotype entry inhibition, cell reporter. actives 1.2% (n = 300,000). Potency, µM (doses to about 37.9 µM), for the others: at the top dose activity change, negative = inhibition, most hits filed as inhibitors. AID 540256, 2011; calls by dose curve; tested in HEK293 cells; further: potency means the concentration at half of the fitted maximal effect; nearly all actives have a fitted effect of over 50% in size
Vaccinia Venus = qHTS for Stage-Specific Inhibitors of Vaccinia Orthopoxvirus: Venus Reporter Primary qHTS | AID 720580, 2013 | Vaccinia virus Venus reporter expression, fluorescence | Potency, µM (series often up to 36.5 µM), for the others: at the highest dose activity change, negative = inhibition, hits mostly inhibitors | actives 0.46% (n = 330,000); calls by dose curve; tested in A549 cells; further: potency means the concentration at half of the fitted maximal effect; nearly all actives have a fitted effect of over 30% in size
* marks the source's active call; other numbers are inactive results; i = inactive; ? = inconclusive; nt = not tested or not shown; ! = a repeat was not active; [ ] = remark or other dose. In the library only some 7.8% were active in any assay of this set; here they are far more common. On the % scale 0 is the no-effect control and ±100 the full control effect.

SMILES	HCMV inh	Vaccinia mCherry	Marburg entry inh	HCV inhibitor	LASV entry inh	Vaccinia Venus
CCN(CC)S(=O)(=O)c1ccc(N2CCOCC2)c(NC(=O)c2ccccc2F)c1	-65*	i	?	-25%	?	5%
Cc1cnc(SCc2ccccn2)nc1C1CCCN(C(=O)c2ccc3c(c2)OCCO3)C1 (stereo not given)	nt	-12%	nt	nt	nt	-6%
C/C(=N\Nc1ccccn1)c1ccc(C#N)cc1	-23	-5%	-2%[46.1 µM]	-22%	nt	-1%
Cc1[nH]c2ccc(Br)cc2c1CCNC(=O)c1cc2ccccc2oc1=O	-11	-1%	0%[46.1 µM]	nt	21%[46.1 µM]	1%
CCC(CO)Oc1cc(NCc2cccc(O)c2)c2ncn(C(C)C)c2c1 (stereo not given)	33	?	nt	?	nt	-15%
Cn1nc([N+](=O)[O-])nc1Sc1nnc(-c2ccccc2)o1	-90*	-27%	?	-30%	-27%	-18%
CCOC(=O)c1c(NC(=O)c2cc(CC)on2)sc(C)c1C	2	-7%	?	nt	0%[46.1 µM]	4%
CC(C)Oc1ccc(CCC(=O)N/N=C/c2ccc3c(c2)OCO3)cc1	-29	-10%	-17%[46.1 µM]	-6%	?	-3%
Cc1ccc(C(=O)N2CCn3c(nnc3C(=O)NCC3CC3)C2)cc1F	-9	nt	nt	nt	nt	nt
Cc1ccc(SCCCCN2CCNCC2)cc1	-1	nt	?	11µM*	29%	nt
COc1ccc2[nH]c3c(N4CCN(Cc5ccc6c(c5)OCO6)CC4)ncnc3c2c1	-26	nt	?	?	?	?
CCOc1cc(/C=C2\SC(=N)N(c3nccs3)C2=O)ccc1OCCN1CCOCC1	-70*	11µM*	?	-11%	?	?
Cc1ccc(CNC(=O)O[C@H]2CC[C@@]34CCCN3C(=O)CCC[C@H]4[C@H]2Cc2ccccc2)o1	-23	nt	nt	nt	nt	nt
COCc1c(C(=O)N2CCN(c3ccccc3)CC2)cnn1-c1nccc(-c2ccco2)n1	nt	-21%	nt	nt	nt	-11%
O=C(Nc1ccc(Cl)cc1)N1CCC(c2nc(-c3ccc(F)cc3)no2)CC1	-91*	nt	-29%	?	-27%	nt
O=C(Nc1ccc(S(=O)(=O)N2CCCCC2c2cccnc2)cc1)c1ccc(Br)cc1 (stereo not given)	-98*	?	nt	nt	?	-27%
CC(=O)N1CCCc2cc(S(=O)(=O)N3CCCC(C(=O)NCc4ccccc4)C3)ccc21 (stereo not given)	0	-26%	nt	-14%	?	-23%
C=CCOC(=O)/C(=C\c1cccc2ccccc12)NC(=O)c1ccccc1	-18	i[1.46 µM]	-1%	7.9µM*	8%	-29%
Clc1ccc(-c2nc3ccccn3c2CN2CCCCC2)cc1	-77*	nt	nt	-28%	nt	nt
Cc1nnc(N2CCC(C(=O)N3CCCCCC3)CC2)c2nn(-c3ccc(Cl)cc3)c(C)c12	0	nt	nt	8.9µM*	nt	nt
COc1ccc(NC(=O)/C=C/c2ccc(S(=O)(=O)N3CCOCC3)cc2)cc1	-19	nt	nt	-4%	nt	nt
O=C(CN1C(=O)CC(c2ccco2)Sc2ccccc21)Nc1cccc(C(F)(F)F)c1 (stereo not given)	-8	-11%	?	nt	nt	-13%
COc1ccc(NC(=O)Cn2c(SCc3ccc(F)cc3)nc3cccnc32)cc1OC	-16	-25%	nt	nt	27%[46.1 µM]	-19%
COc1c(S(=O)(=O)N2CCCCC2)ccc2c(S(=O)(=O)N3CCCCC3)cccc12	-85*	nt	-16%	?	-30%	nt
Cc1nn(-c2nc3ccccc3s2)c(C)c1Oc1ccccc1O	nt	?	4.6µM*	10µM*	?	-12%
SMILES	HCMV inh	Vaccinia mCherry	Marburg entry inh	HCV inhibitor	LASV entry inh	Vaccinia Venus
COc1ccc(C2=NS(=O)(=O)N(C)C(C(=O)NCc3ccccc3)=C2)cc1OC	-80*!	-7%	9%[46.1 µM]	-19%	3%[46.1 µM]	-4%
COCCNC(=S)N(CCc1c(C)[nH]c2ccc(F)cc12)Cc1ccc(C)cc1	-13	-27%	?	14µM*	?	-7%
COc1ccc(CN(C)C(=O)c2ccc(OCC(=O)Nc3cccc(C(F)(F)F)c3)c(OC)c2)cc1	-62*	?	nt	nt	nt	?
CCOC(=O)c1c(NC(=O)COC(=O)c2nccnc2N)sc2c1CCC2	34	nt	nt	?	nt	nt
COc1cc(/C=N/NC(N)=S)ccc1OC(=O)c1ccc(C)cc1	38	nt	-2%	8%	1%	nt
Fc1ccc(CSc2ccc3nnc(-c4cccnc4)n3n2)cc1	22	-3%	-20%[46.1 µM]	?	13µM*	-19%
C=CCNC(=O)CC(=O)N/N=C/c1ccc(F)cc1	-19	-8%	-10%	3%	?	-6%
CCOC(=O)c1[nH]c(C)c(C(=O)N2CCc3ccccc32)c1C	-92*	nt	?	?	?	?
O=C(CSc1nc(-c2ccccc2)nc2c1Cc1ccccc1O2)N1CCCCC1	16	-11%	1%[46.1 µM]	nt	-13%[46.1 µM]	-10%
CCC(C)(C)NC(=O)C(c1ccc(OC)cc1)N(Cc1ccccc1)C(=O)CCC(=O)Nc1cc(C)on1 (stereo not given)	-26	-8%	?	-11%	2%[46.1 µM]	9%
Cn1nnnc1SCC(=O)Nc1cccc([N+](=O)[O-])c1	-68*	i	8%[46.1 µM]	-4%	12%	-5%
CCN(C(=O)C(NS(=O)(=O)c1ccc(Br)s1)c1ccccc1)c1ccc(C)c(C)c1 (stereo not given)	-64*	-4%	?	nt	?	?
CCOc1ccc(NC(=O)Nc2ccc3c(c2)nc(C)n3C)cc1	-27	-4%	nt	-23%	nt	1%
Cc1ccc(C(=O)Nc2ccc(-c3csc(C)n3)cc2)cc1	?	-4%	-16%	?	?	-24%
CCCCOc1c(Cl)cc(C(=O)N(Cc2ccc(C)o2)C2CCS(=O)(=O)C2)cc1Cl (stereo not given)	-110*	-8%	?	nt	-2%[46.1 µM]	-10%
COc1cc(NC(=S)NC2CC2)c(OC)cc1Cl	-81*	i	0%	-23%	-3%	-1%
Cc1nc([N+](=O)[O-])cn1CC(=O)c1ccc2c(c1)OCCO2	nt	0%	nt	nt	nt	-14%
O=C(Nc1ccc(Br)cc1)c1ccc(F)c(S(=O)(=O)NC2CCCCCC2)c1	-98*	?	nt	nt	?	-30%[7.34 µM]
CCCCCCCn1ccc(=N)cc1	-91*	nt	?	0.56µM*	?	?
CC(Oc1ccccc1)C(=O)NCC1Cc2cc(F)cc(-c3ccccn3)c2O1 (stereo not given)	nt	2%	nt	nt	nt	-3%
O=C(Nc1nc(COc2ccccc2)cs1)C12CC3CC(CC(C3)C1)C2	-84*	nt	-5%	?	-5%	nt
Cc1ccccc1CCNC(=O)CCn1nc(C)c2c(C)n(-c3ccccc3)nc2c1=O	-60*	nt	nt	-23%	nt	nt
COc1ccc(NC(=O)Cn2c(C)cc3ccccc3c2=O)c(OC)c1	18	-6%	?	nt	-6%[46.1 µM]	-2%
C(=NN=C1c2ccccc2-c2ccccc21)c1ccc2c(c1)OCO2	8	-4%	0%	?	4%	-14%
